Measurements reported in PubChem BioAssay (EPA / NIEHS).
Active and inactive are the calls of the source. The calls were made as follows: active = hit-call score of the fitted dose curve at least 0.9, where 1 is the maximum; inactive = score below 0.9.

Read-out: Monocyte Chemoattractant Protein-1 (MCP1), CCL2 (gene 6347)
Experiment: BSK_SAg_MCP1: BioMAP Diversity Plus: SAg Assay for Monocyte Chemoattractant Protein-1 (MCP1) Biomarker Activity (AID 2283090)
Settings: primary human HUVEC with PBMC; actives raise or lower the signal
Experimental: BSK_SAg is a cell-based, multiplexed-readout assay that uses umbilical vein endothelium and peripheral blood mononuclear cells, a human vascular primary cell co-culture, with measurements taken at 24 hours after chemical dosing in a 96-well plate.BSK_SAg_MCP1 is an assay component measured in the BSK_SAg assay. It measures MCP-1 antibody related to regulation of gene expression using ELISA technology.Data from the assay component BSK_SAg_MCP1 was analyzed into 1 assay endpoint. This assay endpoint, BSK_SAg_MCP1, was analyzed with bidirectional fitting relative to DMSO as the negative control and baseline of activity. Using a type of binding reporter, gain or loss-of-signal activity can be used to understand changes in the signaling as they relate to the gene CCL2. Furthermore, this assay endpoint can be referred to as a primary readout, because this assay has produced multiple assay endpoints where this one serves a signaling function. To generalize the intended target to other relatable targets, this assay endpoint is annotated to the cytokine intended target family, where the subfamily is chemotactic factor.
The levels of cell surface (or secreted, indicated by the prefix "s") biomarker endpoints were measured by ELISA. Overt cytotoxicity to cells in confluent adherent cultures (all systems other than the BT system) was assessed by measuring total protein levels using sulforhodamine B (SRB) staining in parallel cultures at the time of biomarker measurements, indicated as SRB endpoints. For proliferation assays for adherent cell types, individual cell types are cultured at sub-confluence and relative cell numbers quantified by SRB staining at time points optimized for each system (48 h: 3C and CASM3C systems; 72 h: BT and HDF3CGF systems; 96 h: SAg system). SRB was performed by staining cells with 0.1% SRB after fixation with 10% TCA and reading wells at 560 nm.Viability and proliferation of PBMC (T cells) was quantified by Alamar Blue reduction for the SAg and BT systems. For PBMC viability (referred to as PBMC Cytotoxicity within the assay endpoint names), cells were plated (75,000/well in a 96-well plate) and then chemical samples added for 1 h before addition of activators, SEB and TSST-1 (20 ng/mL final concentration each). Cells were incubated for 90 h. Then, Alamar Blue (20 uL/well) (Invitrogen, Cat DAL1100) was added for 6 h, and the plates were read with a fluorescence microplate reader at 546/580 nm (excitation/emission). For PBMC proliferation, cells were plated and activated as above but incubated for only 16 h prior to addition of Alamar Blue. Plates were read after 6 h.

Compound	outcome	AC50
COC(=O)c1ccc(O)cc1	inactive	–
CC1(C)CC(N=C=O)CC(C)(CN=C=O)C1 (stereo not given)	inactive	–
C1CCC(SSC2CCCCC2)CC1	inactive	–
Cc1cccc(C)c1O	inactive	–
CCCCCCCCCCO	inactive	–
O=C(OCCCCCOC(=O)c1ccccc1)c1ccccc1	inactive	–
CCCCOC(=O)CCCCCCCCC(=O)OCCCC	inactive	–
NCCO	inactive	–
C[C@]12C=CC(=O)C=C1CC[C@@H]1[C@@H]2C(=O)C[C@@]2(C)[C@H]1CC[C@]2(O)C(=O)CO	inactive	–
Cc1cccc(Nc2cc(Cl)nc(SCC(=O)O)n2)c1C	inactive	–
CCOC(=O)C(C)(C)Oc1ccc(Cl)cc1	inactive	–
FC(F)(F)C(F)(F)C(F)(F)C(F)(F)C(F)(F)C(F)(F)CCI	inactive	–
NC(=O)Cn1c(=O)cc(CCN2CCN(c3nccc4sccc34)CC2)c2ccc(F)cc21	inactive	–
CNCc1cc(F)ccc1Oc1ccc(Cl)c(Cl)c1	–	26.4 µM (active)
OC[C@@H](O)[C@@H](O)[C@H](O)[C@H](O)CO	inactive	–
COc1ccc2c(c1)c(CC(=O)O)c(C)n2C(=O)c1ccc(Cl)cc1	inactive	–
C=CCOC(=O)c1ccccc1C(=O)OCC=C	inactive	–
Cc1cc(=O)[nH]c(=S)[nH]1	inactive	–
COCCOC[C@H](CC1(C(=O)NC2CCC(C(=O)O)CC2)CCCC1)C(=O)Oc1ccc2c(c1)CCC2 (stereo not given in full)	inactive	–
CN1CCN(Cc2cc(-c3ccc4[nH]c(=O)oc4c3)co2)[C@@H](c2ccc(F)cc2)C1	–	11.5 µM (active)

Compound	outcome	AC50
Cc1ccc(C)c(O)c1C	inactive	–
O=C(N[C@@H](Cc1ccccc1)[C@@H](O)C(=O)N1C[C@@H](O)[C@@H](O)C1)c1cc2cc(Cl)ccc2[nH]1	inactive	–
Oc1ccc2c(c1)OC[C@@H](N1CCC(O)(c3ccc(F)cc3)CC1)[C@H]2O	inactive	–
NS(=O)(=O)c1cc2c(cc1Cl)NCNS2(=O)=O	inactive	–
Cc1ccc(C(C)C)c(O)c1	inactive	–
Cc1ccc(Cl)cc1	inactive	–
O=C(O)Cc1ccccc1Nc1c(Cl)cccc1Cl	inactive	–
C=CCc1ccc(O)c(OC)c1	inactive	–
CC(=O)OC/C=C(\C)CCC=C(C)C	inactive	–
Nc1ccccc1N	inactive	–
CCCCCCCCCCCCCCCC	inactive	–
CCOc1ccc2c(c1)C(C)=CC(C)(C)N2	inactive	–
COc1cc(C=O)ccc1O	inactive	–
O=[N+]([O-])C(CO)(CO)CO	inactive	–
COCCOCCOC	inactive	–
CC(=O)Oc1ccccc1C(=O)O	inactive	–
CN1CCCC1=O	inactive	–
NCC1(Cc2noc(=O)[nH]2)CCCCC1	inactive	–
Oc1ccc2ccccc2c1N=Nc1ccccc1	inactive	–
COc1ccc(C)cc1N	inactive	–
